# Laboratory results taken from PubChem BioAssay.
# The source made the active and inactive calls.
# Tests used:
# [1] = tested on: PRMT1 (protein arginine N-methyltransferase 1); assay: PRMT1 binders on small-molecule microarrays, primary screen, biochemical, small-molecule microarray, 635 nm fluorescence (AID 1088); conditions: small-molecule microarray binding, higher = more signal;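 further: binding of Prmt1 protein to compounds spotted on small-molecule microarray slides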
# [2] = yeast growth modulation, basal conditions, primary screen, YJM789 clinical isolate, OD600, 24 h (AID 1089);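 further: growth of clinical yeast isolate S. cerevisiae YJM 789 seeded 1000 cells per well; test concentration not given here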; conditions: S. cerevisiae YJM789 growth, higher = more signal, called active from +8 up or from −8 down
# [3] = fission yeast growth modulation, primary screen, strain 972, OD600, 24 h, no modulator (AID 1090);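 further: basal condition with compound alone and no growth modifier present; test concentration not given here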; conditions: S. pombe 972 growth, higher = more signal, called active from +8 up or from −8 down
# [4] = S. cerevisiae growth modulation with rapamycin, primary screen, strain BY4716, OD600, 96 h (AID 1091); conditions: higher = more signal, called active from +8 up or from −8 down; further: test concentration not given here
# [5] = biological target: Torsin-1A-interacting protein 2 (Homo sapiens) (UniProt Q8NFQ8); assay: LULL1 binders on small-molecule microarray, primary screen, cell lysate, human LULL1 lysate, 635/667 nm fluorescence (AID 1092); conditions: hLULL1 lysate binding, 635 nm fluorescence, higher = more signal;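 further: probe is lysate of COS7 cells overexpressing human LULL1; score merges per-feature 667 nm fluorescence with signal-to-noise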
# [6] = E. coli growth modulation, two-sided OD650, primary screen, E. coli filamentation project, strain DRC41, 24 h (AID 1093); conditions: OD650, 24 h, higher = more signal, called active from +8 up or from −8 down;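 further: MC1000 strain lacking acrAB efflux and sulA so SOS filamentation is blocked; test concentration not given here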
# [7] = small-molecule microarray binders of probe aLefty2, primary screen, biochemical, biotinylated probe, 635/667 nm fluorescence (AID 1094); conditions: higher = more signal;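 further: score merges spot fluorescence near 667 nm with spot signal-to-noise ratio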
# [8] = tested on: Noggin (protein binding on small-molecule microarray); assay: Noggin binders on small-molecule microarray, primary screen, biochemical, 635/667 nm fluorescence (AID 1095); conditions: 635 nm fluorescence, higher = more signal;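 further: score merges 667 nm feature fluorescence with signal to noise over triplicate slides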
# [9] = biological target: Neurogenic locus notch homolog protein 3 (Homo sapiens) (UniProt Q9UM47); assay: NOTCH3 binders on small-molecule microarray, primary screen, biochemical, 635/667 nm fluorescence (AID 1096); conditions: NOTCH3 binding, 635 nm fluorescence, higher = more signal
# [10] = small-molecule microarray binders of probe aEGFR, primary screen, biochemical, biotinylated probe, 635/667 nm fluorescence (AID 1097); conditions: higher = more signal;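 further: probe is a biotinylated anti-EGFR antibody binding compounds printed on slides; score combines fluorescence near 667 nm and signal to noise of each spot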
# Chain of Torsin-1A-interacting protein 2 (Homo sapiens) (Q8NFQ8 whole entry, looked up): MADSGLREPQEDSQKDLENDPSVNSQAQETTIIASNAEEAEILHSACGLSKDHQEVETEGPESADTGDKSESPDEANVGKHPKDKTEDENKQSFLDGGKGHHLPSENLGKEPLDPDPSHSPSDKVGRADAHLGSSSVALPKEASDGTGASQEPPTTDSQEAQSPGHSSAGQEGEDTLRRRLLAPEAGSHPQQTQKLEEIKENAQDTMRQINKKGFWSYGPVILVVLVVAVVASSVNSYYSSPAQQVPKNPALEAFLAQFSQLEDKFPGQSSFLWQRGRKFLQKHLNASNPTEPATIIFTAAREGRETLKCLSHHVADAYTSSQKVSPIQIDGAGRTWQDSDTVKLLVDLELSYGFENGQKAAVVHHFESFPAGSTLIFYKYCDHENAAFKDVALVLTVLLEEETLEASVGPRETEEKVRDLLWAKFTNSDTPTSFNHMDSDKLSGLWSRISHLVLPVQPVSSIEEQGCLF
# Chain of Neurogenic locus notch homolog protein 3 (Homo sapiens) (Q9UM47 whole entry, looked up): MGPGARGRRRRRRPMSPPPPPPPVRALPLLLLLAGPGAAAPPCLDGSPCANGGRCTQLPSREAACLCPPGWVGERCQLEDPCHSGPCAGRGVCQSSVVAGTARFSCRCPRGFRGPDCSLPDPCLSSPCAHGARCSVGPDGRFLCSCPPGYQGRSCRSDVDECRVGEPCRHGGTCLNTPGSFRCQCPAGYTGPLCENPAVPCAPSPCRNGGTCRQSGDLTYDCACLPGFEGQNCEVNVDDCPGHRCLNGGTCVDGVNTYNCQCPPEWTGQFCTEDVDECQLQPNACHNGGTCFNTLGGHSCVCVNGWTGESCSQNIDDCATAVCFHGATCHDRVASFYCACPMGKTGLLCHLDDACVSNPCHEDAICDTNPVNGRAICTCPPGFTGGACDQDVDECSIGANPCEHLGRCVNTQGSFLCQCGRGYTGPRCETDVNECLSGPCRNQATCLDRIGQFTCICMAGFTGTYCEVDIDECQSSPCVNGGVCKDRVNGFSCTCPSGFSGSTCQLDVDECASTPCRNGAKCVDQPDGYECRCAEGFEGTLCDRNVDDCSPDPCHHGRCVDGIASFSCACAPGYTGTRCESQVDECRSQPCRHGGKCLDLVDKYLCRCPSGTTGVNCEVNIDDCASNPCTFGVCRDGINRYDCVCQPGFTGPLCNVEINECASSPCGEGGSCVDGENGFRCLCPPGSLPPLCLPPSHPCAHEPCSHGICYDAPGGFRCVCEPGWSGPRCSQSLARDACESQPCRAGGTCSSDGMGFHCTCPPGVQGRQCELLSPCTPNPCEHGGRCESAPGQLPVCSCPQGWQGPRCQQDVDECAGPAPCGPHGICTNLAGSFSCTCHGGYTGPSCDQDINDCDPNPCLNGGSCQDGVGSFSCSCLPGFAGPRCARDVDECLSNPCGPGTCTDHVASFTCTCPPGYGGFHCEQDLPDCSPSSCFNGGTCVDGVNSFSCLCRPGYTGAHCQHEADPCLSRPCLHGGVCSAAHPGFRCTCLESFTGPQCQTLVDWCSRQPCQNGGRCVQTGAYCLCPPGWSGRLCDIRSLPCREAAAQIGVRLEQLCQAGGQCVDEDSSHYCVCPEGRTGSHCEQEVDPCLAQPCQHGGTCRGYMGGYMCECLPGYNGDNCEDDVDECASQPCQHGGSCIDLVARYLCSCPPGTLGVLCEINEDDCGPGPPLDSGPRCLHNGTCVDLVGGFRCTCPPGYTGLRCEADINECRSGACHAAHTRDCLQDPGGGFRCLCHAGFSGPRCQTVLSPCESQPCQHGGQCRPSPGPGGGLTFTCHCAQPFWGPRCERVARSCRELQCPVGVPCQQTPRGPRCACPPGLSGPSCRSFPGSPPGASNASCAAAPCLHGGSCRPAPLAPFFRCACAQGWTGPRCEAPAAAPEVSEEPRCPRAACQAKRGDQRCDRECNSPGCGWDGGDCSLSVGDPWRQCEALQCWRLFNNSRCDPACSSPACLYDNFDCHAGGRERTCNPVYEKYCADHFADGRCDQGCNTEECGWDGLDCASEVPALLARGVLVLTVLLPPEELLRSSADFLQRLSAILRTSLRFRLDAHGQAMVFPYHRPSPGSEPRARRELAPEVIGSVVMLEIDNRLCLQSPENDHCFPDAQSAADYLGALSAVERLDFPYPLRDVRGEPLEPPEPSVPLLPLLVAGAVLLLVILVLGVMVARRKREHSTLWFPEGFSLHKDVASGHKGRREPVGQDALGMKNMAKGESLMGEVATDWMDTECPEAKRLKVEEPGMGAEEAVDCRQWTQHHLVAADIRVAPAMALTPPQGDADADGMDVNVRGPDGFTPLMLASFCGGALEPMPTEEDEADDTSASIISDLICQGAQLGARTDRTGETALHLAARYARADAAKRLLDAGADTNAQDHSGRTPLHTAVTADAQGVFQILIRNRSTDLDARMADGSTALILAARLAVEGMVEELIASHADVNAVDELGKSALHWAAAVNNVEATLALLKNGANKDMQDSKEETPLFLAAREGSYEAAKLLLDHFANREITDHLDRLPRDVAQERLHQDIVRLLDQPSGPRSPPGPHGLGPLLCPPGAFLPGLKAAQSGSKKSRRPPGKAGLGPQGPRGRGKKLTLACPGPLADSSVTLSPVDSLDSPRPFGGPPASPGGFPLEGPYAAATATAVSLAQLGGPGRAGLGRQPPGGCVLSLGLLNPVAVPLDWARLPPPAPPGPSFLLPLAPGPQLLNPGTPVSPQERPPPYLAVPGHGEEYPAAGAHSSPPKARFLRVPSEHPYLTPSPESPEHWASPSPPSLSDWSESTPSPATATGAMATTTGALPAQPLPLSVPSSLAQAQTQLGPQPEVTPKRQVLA
SMILES,composite z-score [1],z-score [2],z-score [3],z-score [4],composite z-score [5],z-score [6],composite z-score [7],composite z-score [8],composite z-score [9],composite z-score [10]
COCCOC(=O)N1C(=O)[C@@]2(c3cc(C#CC4(O)CCCCCC4)ccc31)[C@H](c1ccc(O)cc1)N1[C@H](c3ccccc3)[C@H](c3ccccc3)OC(=O)[C@H]1[C@@H]2C(=O)Nc1nc2ccccc2s1,1.35,0.861 (inactive),-0.0153 (inactive),0.383 (inactive),3.08,-0.369 (inactive),1.04,1.59,1.1,0.292
CC(C)c1ccc(NN2C(C(O)C(c3ccccc3)c3ccccc3)C=CC3C(=O)N(c4ccccc4)C(=O)C32)cc1 (stereo not given),1.56,0.709 (inactive),-0.223 (inactive),1.04 (inactive),2.63,-2.08 (inactive),0.0399,0.63,1.06,0.104
COc1ccc(C(O)C2C=CC3C(=O)NC(=O)C3N2Nc2ccccn2)cc1 (stereo not given),0.425,0.181 (inactive),0.312 (inactive),0.359 (inactive),0.665,-0.434 (inactive),0.251,0.195,0.49,0.164
COC(=O)C=C(CC(O)c1cccc(Cl)c1)OC (stereo not given),0.0922,-4.19 (inactive),-10.8 (active),-1.02 (inactive),2.4,0.0753 (inactive),1.06,-0.309,-0.547,0.115
O=C1OCCC/C=C\[C@H]2OC34C=CCN(Cc5ccccc5)C(=O)[C@H]3N(CCCCCCO)C(=O)[C@@H]4C12 (stereo not given in full),-0.197,0.464 (inactive),-0.431 (inactive),0.0977 (inactive),2.24,0.991 (inactive),0.0359,-2.14,-0.927,-0.237
CC(C)(C)OC(=O)CC[C@@]1(C(=O)NCC(O)CO)N=C(c2ccc(OCCCO)cc2)O[C@@H]1c1ccccc1N=[N+]=[N-] (stereo not given in full),1.54,1.17 (inactive),-1.74 (inactive),4.99 (inactive),3.76,1.26 (inactive),0.247,1.04,0.626,0.0773
CC(C)C[C@H]1NC(=O)[C@@]23C(=O)N[C@@H](Cc4ccccc4)C2[C@H](C)[C@@]2(C)O[C@H]2C3/C=C/C/C=C\CNC(=O)[C@H](Cc2ccccc2)NC1=O (stereo not given in full),1.14,0.871 (inactive),-0.388 (inactive),-0.332 (inactive),1.13,0.11 (inactive),-0.157,1.39,0.937,-0.156
COCCOC(=O)N1C(=O)[C@@]2(c3cc(C#Cc4ccc(OC)cc4)ccc31)[C@H](c1ccccc1OCCO)N1[C@H](c3ccccc3)[C@H](c3ccccc3)OC(=O)[C@H]1[C@@H]2C(=O)N1CCN(c2ncccn2)CC1,1.35,3.34 (inactive),1.95 (inactive),7.23 (inactive),2.22,0.579 (inactive),-0.115,0.936,0.836,-0.058
CC(C)(C)OC(=O)CC[C@@]12N=C(c3ccc(OCCCO)cc3)O[C@@H]1c1ccccc1N(CCS(=O)(=O)c1ccccc1)C2=O,1.07,-0.0877 (inactive),0.326 (inactive),0.0825 (inactive),2.48,1.68 (inactive),0.193,0.427,0.784,-0.0679
O=C1c2ccccc2[C@@]2(Cc3ccccc3N(CCN3CCOCC3)C2=O)[C@H](c2ccc(CO)cc2)N1Cc1ccccc1,1.08,-0.338 (inactive),0.047 (inactive),-1.78 (inactive),1.4,0.959 (inactive),-0.156,-0.0855,-0.038,-0.172
C[N+](C)(C)CCCCNC(=O)[C@H]1C[C@H]2C(=O)N[C@@H](Cc3ccccc3)C(=O)N2[C@H]1c1ccc(O)cc1,0.684,1.1 (inactive),-0.0797 (inactive),-1.15 (inactive),-0.114,0.282 (inactive),-0.108,1.69,0.471,-0.112
O=C1[C@H]2C=C(Br)[C@H](C[C@@H]2OCCCCO)[C@@]12CO2,-0.162,0.176 (inactive),-0.248 (inactive),0.93 (inactive),-0.99,-1.03 (inactive),-0.0778,-0.0486,0.221,-0.0409
C=CCNC(=O)[C@@H]1[C@H]2C(=O)O[C@H](c3ccccc3)[C@H](c3ccccc3)N2[C@H](c2ccc(OCCO)cc2)[C@@]12C(=O)Nc1ccc(C#CCCO)cc12,1.52,0.85 (inactive),0.975 (inactive),3.39 (inactive),3.29,-0.207 (inactive),0.501,1.36,1.12,0.692
C=C[C@H](COC(C)=O)N(C(=O)OC(C)(C)C)S(=O)(=O)c1ccc(Br)cc1,0.616,0.0834 (inactive),-1.25 (inactive),0.239 (inactive),0.597,1.47 (inactive),0.518,1.09,0.0585,0.545
O=C1O[C@H](c2ccccc2)[C@H](c2ccccc2)N2[C@H]1[C@@H](C(=O)NC[C@H](O)c1ccccc1)[C@]1(C(=O)Nc3ccccc31)[C@H]2c1ccc(OCCO)cc1,1.58,2.12 (inactive),1.93 (inactive),5.07 (inactive),2.39,-0.965 (inactive),-0.147,0.234,0.797,-0.0244
[N-]=[N+]=Nc1ccccc1C[C@]1(C(=O)NCC(O)CO)N=C(c2ccc(OCCCO)cc2)O[C@H]1c1ccccc1N=[N+]=[N-] (stereo not given in full),-0.918,0.637 (inactive),-0.824 (inactive),0.0558 (inactive),2.98,0.774 (inactive),0.334,-0.609,0.203,0.383
COCCOC(=O)N1C(=O)[C@@]2(c3ccccc31)[C@H](c1ccccc1OCCO)N1[C@H](c3ccccc3)[C@H](c3ccccc3)OC(=O)[C@H]1[C@@H]2C(=O)Nc1nc2ccccc2s1,1.56,1.68 (inactive),0.981 (inactive),4.61 (inactive),2.25,2.25 (inactive),-0.0285,1.47,1.09,-0.0244
CCCCN1CC=CC23O[C@@H]4C=CCOC(=O)[C@@H]4[C@H]2C(=O)N(CCCCCO)[C@@H]3C1=O (stereo not given in full),-0.0902,-0.404 (inactive),-0.244 (inactive),-0.279 (inactive),3.04,1.34 (inactive),0.0695,-0.929,-0.445,-0.268
O=C1O[C@@H](c2ccccc2)[C@@H](c2ccccc2)N2[C@@H](c3ccc(OCCO)cc3)[C@]3(C(=O)Nc4ccccc43)[C@@H](C(=O)NC[C@H](O)c3ccccc3)[C@H]12,1.35,1.63 (inactive),1.59 (inactive),4.14 (inactive),2.44,-0.46 (inactive),0.161,0.457,0.488,0.174
COCC(=C=CC[C@H](O)c1ccccc1OCCO)C[C@H](O)c1cc(Cl)cc(Cl)c1O,1.45,-24.4 (active),-20.3 (active),-4.61 (inactive),2.7,-0.628 (inactive),-0.0653,0.653,1.03,-0.0703
COc1cc(OC)c(C(O)C2C=CC3C(=O)NC(=O)C3N2Nc2ccc(Cl)cc2Cl)cc1Br (stereo not given),0.743,-18.8 (active),0.109 (inactive),-0.55 (inactive),3.34,-1.99 (inactive),0.277,-0.48,0.541,0.0009
CCCCCN1CC=CC23O[C@@H]4/C=C\CCCOC(=O)C4[C@H]2C(=O)N(CCCO)[C@@H]3C1=O (stereo not given in full),0.83,-1.03 (inactive),-0.81 (inactive),-1.67 (inactive),3.58,2.35 (inactive),-0.135,-0.103,0.165,-0.186
COc1cc2c(cc1O)C(C1CC1)N(Cc1cc3c(cc1Br)OCO3)CC2 (stereo not given),-0.221,0.19 (inactive),-3.12 (inactive),-0.24 (inactive),1.61,-1.91 (inactive),-0.209,-0.774,-0.346,-0.363
CN1C(=O)C2C=CC(C(O)C3=C[C@H]4C[C@@H](C3)C4(C)C)N(Nc3ccccc3)C2C1=O (stereo not given in full),0.965,0.443 (inactive),0.192 (inactive),1.31 (inactive),2.46,0.0208 (inactive),0.161,0.305,1.14,-0.0065
Cc1ccc(S[C@]2(C(=O)NCCN3CCOCC3)CC(=O)N(Cc3ccccc3Cl)[C@@H]2c2ccc(CO)cc2)cc1,-0.241,-1.17 (inactive),-0.895 (inactive),-0.812 (inactive),3.07,0.149 (inactive),-0.057,-0.157,0.201,-0.128
O=C1OCCC=C[C@H]2OC34C=CCN(CCN5CCOCC5)C(=O)[C@H]3N(CCCCCCO)C(=O)[C@@H]4C12 (stereo not given in full),0.358,0.807 (inactive),-1 (inactive),0.201 (inactive),0.562,0.15 (inactive),-0.294,-0.627,-0.017,-0.251
CC(C)N1C(=O)[C@@]2(Cc3ccccc31)c1ccccc1C(=O)N(C1CCCCC1)[C@H]2c1ccc(CO)cc1,1.56,-0.0915 (inactive),-0.34 (inactive),-2.58 (inactive),2.01,-1.61 (inactive),-0.132,0.79,0.79,0.0117
CCOC(=O)C[C@H]1[C@H](OC(=O)Cc2ccc3c(c2)OCO3)[C@@H](NC(=O)c2ccc(-c3ccccc3)cc2)c2cc(OCCCO)ccc2N1C(=O)Cc1ccc(OC)cc1,0.81,-1.32 (inactive),-1.09 (inactive),0.105 (inactive),0.826,1.09 (inactive),0.0163,0.185,0.921,0.0881
